# Results published in PMC11062922 (Nature Chemical Biology, 2023).
# Read-outs that look alike come from different tables or passages of the source.
# Tested on: IRAK4
# Settings: read-out: apparent Kd, n = 1
substance,measurement,setting,value
Lestaurtinib,potency estimated from few doses,"compound concentrations:100 nM and 1000 nM (sheet 'Lestaurtinib' of Supplementary Table 1),run:Lestaurtinib_02443_R2,Plate:MR009",0.0922 µM
same,potency estimated from few doses,"compound concentrations:100 nM and 1000 nM (sheet 'Lestaurtinib' of Supplementary Table 1),run:Lestaurtinib_02443_R3,Plate:MR009",0.0989 µM
same,potency estimated from few doses,"compound concentrations:100 nM and 1000 nM (sheet 'Lestaurtinib' of Supplementary Table 1),run:Lestaurtinib_02473_R1,Plate:MR010",0.0798 µM
same,potency estimated from few doses,"compound concentrations:100 nM and 1000 nM (sheet 'Lestaurtinib' of Supplementary Table 1),run:Lestaurtinib_02473_R2,Plate:MR010",0.132 µM
same,potency estimated from few doses,"compound concentrations:100 nM and 1000 nM (sheet 'Lestaurtinib' of Supplementary Table 1),run:Lestaurtinib_02473_R3,Plate:MR010",0.0965 µM
same,potency estimated from few doses,"compound concentrations:100 nM and 1000 nM (sheet 'Lestaurtinib' of Supplementary Table 1),run:Lestaurtinib_02482_R1,Plate:MR011",0.0782 µM
same,potency estimated from few doses,"compound concentrations:100 nM and 1000 nM (sheet 'Lestaurtinib' of Supplementary Table 1),run:Lestaurtinib_02482_R2,Plate:MR011",0.18 µM
same,potency estimated from few doses,"compound concentrations:100 nM and 1000 nM (sheet 'Lestaurtinib' of Supplementary Table 1),run:Lestaurtinib_02482_R3,Plate:MR011",0.0997 µM
same,potency estimated from few doses,"compound concentrations:100 nM and 1000 nM (sheet 'Lestaurtinib' of Supplementary Table 1),run:Lestaurtinib_02496_R1,Plate:MR013",0.124 µM
same,potency estimated from few doses,"compound concentrations:100 nM and 1000 nM (sheet 'Lestaurtinib' of Supplementary Table 1),run:Lestaurtinib_02496_R2,Plate:MR013",0.146 µM
same,potency estimated from few doses,"compound concentrations:100 nM and 1000 nM (sheet 'Lestaurtinib' of Supplementary Table 1),run:Lestaurtinib_02496_R3,Plate:MR013",0.193 µM
same,potency estimated from few doses,"compound concentrations:100 nM and 1000 nM (sheet 'Lestaurtinib' of Supplementary Table 1),run:Lestaurtinib_02566_R1,Plate:MR014",0.142 µM
same,potency estimated from few doses,"compound concentrations:100 nM and 1000 nM (sheet 'Lestaurtinib' of Supplementary Table 1),run:Lestaurtinib_02566_R3,Plate:MR014",0.0808 µM
same,potency estimated from few doses,"compound concentrations:100 nM and 1000 nM (sheet 'Lestaurtinib' of Supplementary Table 1),run:Lestaurtinib_02577_R1,Plate:MR016",0.0886 µM
same,potency estimated from few doses,"compound concentrations:100 nM and 1000 nM (sheet 'Lestaurtinib' of Supplementary Table 1),run:Lestaurtinib_02577_R2,Plate:MR016",0.0975 µM
same,potency estimated from few doses,"compound concentrations:100 nM and 1000 nM (sheet 'Lestaurtinib' of Supplementary Table 1),run:Lestaurtinib_02577_R3,Plate:MR016",0.0638 µM
same,potency estimated from few doses,"compound concentrations:100 nM and 1000 nM (sheet 'Lestaurtinib' of Supplementary Table 1),run:Lestaurtinib_02601_R1,Plate:MR018",0.144 µM
same,potency estimated from few doses,"compound concentrations:100 nM and 1000 nM (sheet 'Lestaurtinib' of Supplementary Table 1),run:Lestaurtinib_02601_R2,Plate:MR018",0.142 µM
same,potency estimated from few doses,"compound concentrations:100 nM and 1000 nM (sheet 'Lestaurtinib' of Supplementary Table 1),run:Lestaurtinib_02606_R1,Plate:MR019",0.0885 µM
same,potency estimated from few doses,"compound concentrations:100 nM and 1000 nM (sheet 'Lestaurtinib' of Supplementary Table 1),run:Lestaurtinib_02624_R2,Plate:MR020",0.143 µM
same,potency estimated from few doses,"compound concentrations:100 nM and 1000 nM (sheet 'Lestaurtinib' of Supplementary Table 1),run:Lestaurtinib_02624_R3,Plate:MR020",0.124 µM
same,potency estimated from few doses,"compound concentrations:100 nM and 1000 nM (sheet 'Lestaurtinib' of Supplementary Table 1),run:Lestaurtinib_02724_R2,Plate:MR021",0.0993 µM
same,potency estimated from few doses,"compound concentrations:100 nM and 1000 nM (sheet 'Lestaurtinib' of Supplementary Table 1),run:Lestaurtinib_02741_R1,Plate:MR023",0.0896 µM
same,potency estimated from few doses,"compound concentrations:100 nM and 1000 nM (sheet 'Lestaurtinib' of Supplementary Table 1),run:Lestaurtinib_02741_R3,Plate:MR023",0.0713 µM
same,potency estimated from few doses,"compound concentrations:100 nM and 1000 nM (sheet 'Lestaurtinib' of Supplementary Table 1),run:Lestaurtinib_02748_R3,Plate:MR024",0.0809 µM
same,potency estimated from few doses,"compound concentrations:100 nM and 1000 nM (sheet 'Lestaurtinib' of Supplementary Table 1),run:Lestaurtinib_02752_R2,Plate:MR025",0.16 µM
same,potency estimated from few doses,"compound concentrations:100 nM and 1000 nM (sheet 'Lestaurtinib' of Supplementary Table 1),run:Lestaurtinib_02752_R3,Plate:MR025",0.0801 µM
same,potency estimated from few doses,"compound concentrations:100 nM and 1000 nM (sheet 'Lestaurtinib' of Supplementary Table 1),run:Lestaurtinib_02765_R2,Plate:MR026",0.0757 µM
same,potency estimated from few doses,"compound concentrations:100 nM and 1000 nM (sheet 'Lestaurtinib' of Supplementary Table 1),run:Lestaurtinib_02766_R2,Plate:MR027",0.146 µM
same,potency estimated from few doses,"compound concentrations:100 nM and 1000 nM (sheet 'Lestaurtinib' of Supplementary Table 1),run:Lestaurtinib_02766_R3,Plate:MR027",0.121 µM
same,potency estimated from few doses,"compound concentrations:100 nM and 1000 nM (sheet 'Lestaurtinib' of Supplementary Table 1),run:Lestaurtinib_02768_R1,Plate:MR028",0.136 µM
same,potency estimated from few doses,"compound concentrations:100 nM and 1000 nM (sheet 'Lestaurtinib' of Supplementary Table 1),run:Lestaurtinib_02768_R2,Plate:MR028",0.0978 µM
same,potency estimated from few doses,"compound concentrations:100 nM and 1000 nM (sheet 'Lestaurtinib' of Supplementary Table 1),run:Lestaurtinib_02795_R2,Plate:MR022",0.0941 µM
same,potency estimated from few doses,"compound concentrations:100 nM and 1000 nM (sheet 'Lestaurtinib' of Supplementary Table 1),run:Lestaurtinib_02795_R3,Plate:MR022",0.239 µM
same,potency estimated from few doses,"compound concentrations:100 nM and 1000 nM (sheet 'Lestaurtinib' of Supplementary Table 1),run:Lestaurtinib_02896_R1,Plate:MR030",0.113 µM
same,potency estimated from few doses,"compound concentrations:100 nM and 1000 nM (sheet 'Lestaurtinib' of Supplementary Table 1),run:Lestaurtinib_03172_R2,Plate:MR031",0.0662 µM
